JMJD2A Tudor inh: blocks the human JMJD2A Tudor domain | AlphaScreen JMJD2A-Tudor / H3K4me3 peptide binding | Potency, µM (highest dose often 114 µM), for the others: at the top dose activity change, negative = inhibition, most hits filed as inhibitors | 390,000 compounds, 4.4% hits | AID 504339; further: potency means the concentration at half of the fitted maximal effect; on the % scale 0 is the no-effect control and ±100 the full control effect; nearly all actives have a fitted effect of over 50% in size
Target sequence (O75164 whole entry, looked up, the tested form may be a part): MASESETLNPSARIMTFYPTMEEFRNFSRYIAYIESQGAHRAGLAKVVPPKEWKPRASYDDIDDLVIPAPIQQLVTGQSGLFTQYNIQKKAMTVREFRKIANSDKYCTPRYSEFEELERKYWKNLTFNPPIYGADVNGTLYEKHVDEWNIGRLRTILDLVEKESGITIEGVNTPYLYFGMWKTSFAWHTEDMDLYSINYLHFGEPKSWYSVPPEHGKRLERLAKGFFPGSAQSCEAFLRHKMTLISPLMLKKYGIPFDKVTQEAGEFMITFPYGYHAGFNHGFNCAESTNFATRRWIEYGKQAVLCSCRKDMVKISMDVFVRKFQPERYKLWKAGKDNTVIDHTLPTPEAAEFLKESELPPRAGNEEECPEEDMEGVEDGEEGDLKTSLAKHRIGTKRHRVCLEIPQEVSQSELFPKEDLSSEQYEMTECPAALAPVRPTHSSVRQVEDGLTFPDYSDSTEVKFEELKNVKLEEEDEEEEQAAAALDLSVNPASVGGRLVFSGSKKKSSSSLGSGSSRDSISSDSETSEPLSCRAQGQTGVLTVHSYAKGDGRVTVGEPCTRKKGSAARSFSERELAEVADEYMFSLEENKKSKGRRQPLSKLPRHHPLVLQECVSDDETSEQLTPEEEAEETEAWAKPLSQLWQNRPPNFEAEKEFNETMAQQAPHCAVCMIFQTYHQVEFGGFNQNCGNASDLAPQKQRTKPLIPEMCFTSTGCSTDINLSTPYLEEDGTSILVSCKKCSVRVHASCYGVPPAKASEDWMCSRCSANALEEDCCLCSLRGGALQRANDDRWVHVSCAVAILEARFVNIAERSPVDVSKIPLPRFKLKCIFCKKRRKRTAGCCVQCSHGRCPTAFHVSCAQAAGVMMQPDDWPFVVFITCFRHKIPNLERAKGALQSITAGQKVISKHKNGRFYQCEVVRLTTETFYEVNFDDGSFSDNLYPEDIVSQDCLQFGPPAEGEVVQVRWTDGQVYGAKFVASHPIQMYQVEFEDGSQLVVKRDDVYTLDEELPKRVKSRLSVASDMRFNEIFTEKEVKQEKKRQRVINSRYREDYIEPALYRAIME
Sfp inh: blocks B. subtilis Sfp PPTase activity; 310,000 compounds, 3.5% hits; Potency, µM, inactives show largest response in the series, negative = inhibition, actives largely listed as inhibitors; Q9F4F7; Biochemical Sfp PPTase activity, qHTS;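 further: the enzyme is Sfp with the accession as filed and its product quenches rhodamine fluorescence; potency means the concentration at half of the fitted maximal effect; 0% = enzyme reaction without inhibitor and -100% = no enzyme wells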
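Fluorescence-quenching assay with 15 nM Sfp, 5 uM rhodamine-CoA and 12.5 uM BHQ-2-labelled ybbR peptide in pH 7.6 Hepes/MgCl2 buffer. Enzyme was pre-incubated with compound for 15 min at room temperature. Rate was taken from the 30-min fluorescence change (525/598 nm).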
BAZ2B inh: BAZ2B (human) inhibition. Q9UIF8. AlphaScreen BAZ2B-H3K14Ac peptide displacement. Potency, µM (highest dose often 114 µM), for the others: at the top dose activity change, negative = inhibition, usual class: inhibitors. 360,000 compounds, 4.4% hits. AID 504333; further: potency means the concentration at half of the fitted maximal effect; on the % scale 0 is the no-effect control and ±100 the full control effect; nearly all actives have a fitted effect of over 60% in size
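AlphaScreen displacement: compounds (up to 110uM) incubated 30 min at room temperature with a preformed 50 nM BAZ2B/50 nM biotinylated H3K14Ac peptide complex in PBS pH 7.4 with Tween-20. Donor and acceptor beads at 10 ug/mL final added, 20 min light-protected before reading.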
G9a block: inhibitors of human histone lysine methyltransferase G9a. AID 504332. Q96KQ7. 350,000 compounds, 8.8% hits. Potency, µM (top dose mostly 102 µM), inactives show at the highest dose activity, negative = inhibition, most hits filed as inhibitors. G9a H3K9 monomethylation, AlphaScreen, 2 h; further: potency means the concentration at half of the fitted maximal effect; on the % scale 0 is the no-effect control and ±100 the full control effect; nearly all actives have a fitted effect of over 75% in size
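Signal arises when biotinylated H3K9 peptide, once monomethylated, bridges streptavidin donor and antibody-captured acceptor beads. Enzyme at 20 nM was preincubated 15 min with test compounds; peptide 500 nM and SAM 20 uM then reacted for 2 h.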
HP1b chromo inh: HP1-beta chromodomain-methylated histone interaction inhibition | P83916 | AlphaScreen HP1-beta / biotin-H3K9me3 peptide binding | Potency, µM (doses to about 114 µM), for the others: at the highest dose activity change, negative = inhibition, most hits filed as inhibitors | 390,000 compounds, 0.56% hits; further: potency means the concentration at half of the fitted maximal effect; nearly all actives have a fitted effect of over 70% in size
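Compound inhibition of the preformed complex between 50 nM HP1-beta and 50 nM biotinylated H3K9me3 peptide was read by AlphaScreen. Buffer was PBS pH 7.4 with 0.01% Tween-20. Incubations ran 30 min at room temperature, with 10 ug/mL donor/acceptor beads.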
JMJD2E inh-1: inhibitors of human JMJD2E demethylase, 8HQ series round 1; shares compounds with BAZ2B inh; JMJD2E demethylase, FDH-coupled NADH fluorescence; Potency, µM (top dose mostly 57 µM), for the others: at the highest dose activity, negative = inhibition, actives largely listed as inhibitors; 130 compounds, 89% hits; AID 493212
JMJD2E inh-2: confirmation of inhibitors of human JMJD2E demethylase | AID 2677 | Potency, µM (titrated, usually from 56.8 µM), without a hit: at the top dose activity change, negative = inhibition, hits mostly inhibitors | shares compounds with JMJD2A Tudor inh | Recombinant JMJD2E, FDH-coupled NADH fluorescence (FDH is formaldehyde dehydrogenase) | 140 compounds, 93% hits
FDH counter: FDH (Pseudomonas putida) inhibition counter-screen. Potency, µM (series often up to 56.7 µM), for inactives: top-dose activity, negative = inhibition, hits mostly inhibitors. shares compounds with JMJD2A Tudor inh. 140 compounds, 10% hits. FDH enzyme assay, NADH fluorescence kinetic
JMJD2E MALDI inh: inhibitors of human JMJD2E demethylase; shares compounds with JMJD2A Tudor inh; recombinant JMJD2E demethylation, MALDI-TOF-MS; Potency, µM, most hits filed as inhibitors; 45 compounds, 90% hits;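 active means compounds whose IC50 for blocking JMJD2E demethylation is below 100 µM; inconclusive means dose dependent effect but IC50 above 100 µM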
The depositor's hits bear a star; ? = inconclusive; / = not tested or not shown; [ ] = remark or other dose. Most compounds without a hit are left out; they make up all but 12% or so of the library. Unless noted, the call rests on the fitted dose curve; in most records, active means well fitted curve in the direction sought with a large enough effect; inconclusive means small, poorly fitted or top-dose-only effect, or another doubt; inactive means no such curve, though single readings can be large; an effect the other way counts as inactive or inconclusive.

SMILES	JMJD2A Tudor inh	Sfp inh	BAZ2B inh	G9a block	HP1b chromo inh	JMJD2E inh-1	JMJD2E inh-2	FDH counter	others
Oc1cc(Nc2ccccc2)cc2cccnc12	?	/	?	19.2%[12.7 µM]	16.9%	?	?	-18.2%
Cc1ccc(S(=O)(=O)N2CC3(C)CN(S(=O)(=O)c4ccc(C)cc4)CC(C)(C2)C3=O)cc1	-1.4%	14.0%	3.1%	-4.8%[12.7 µM]	55.7%	/	/	/
CCC(=O)Nc1ccc(NC(=O)CSc2nnc(C(C)C)n2C)cc1	-15.9%	9.1%	2.1%	25.9%	62.4%	/	/	/
O=C(O)c1ccnc2c(O)cccc12	/	/	1.78µM*	43.4%[12.7 µM]	/	1.45µM*	1.45µM*	/	JMJD2E MALDI inh=8.19*
COC(=O)C1(C)NCCc2c1[nH]c1ccccc21 (centres undefined)	-12.2%	/	1.5%	13.6%[12.7 µM]	42.6%	/	/	/
O=C1C2C(C(=O)N1Cc1ccco1)C1C=CC2C12CC2 (centres undefined)	-7.1%	-1.2%	-1.8%	-0.9%[12.7 µM]	21.3%	/	/	/
CN1CCN(c2cc(-c3cc(O)c4ncccc4c3)ccn2)CC1	25.1µM*	/	7.94µM*	1.1%[12.7 µM]	18.6%	15.8µM*	15.8µM*	-9.1%
Oc1cc(-c2cccnc2)cc2cccnc12	25.1µM*	/	3.16µM*	28.5%[12.7 µM]	61.3%	5.62µM*	5.62µM*	-27.3%
Oc1c(CNc2ccccc2)cc(COCc2ccccc2)c2cccnc12	-17.1%	/	50.1µM*	-35.5%[12.7 µM]	21.4%	11.5µM*	7.94µM*	-9.1%
O=[N+]([O-])c1ccccc1NCc1ccc(O)c2ncccc12	?	/	/	/	/	4.47µM*	10.2µM*	-27.3%	JMJD2E MALDI inh=12.2*
Cc1ccc(S(=O)(=O)N2CCN(C(C)C(=O)NCC(C)c3ccccc3)CC2)cc1 (centres undefined)	-2.7%	/	/	/	41.1%	/	/	/
CCOC(=O)c1sc(NC(=O)c2ccoc2C)c(C(N)=O)c1C	-8.8%	-10.1%	?	-46.7%	15.0%	/	/	/
Oc1cccc2cc(-c3ccccc3)cnc12	/	/	/	/	/	16.2µM*	16.2µM*	0.0%
Cc1ccc(NC(=O)CCSc2ccccc2)c(C)c1	/	21.7%	-1.8%	20.2%	/	/	/	/
Cc1ccc(-c2nnn(CC(=O)N(c3ccccc3)C(C(=O)NC3CCCC3)c3ccncc3)n2)o1 (centres undefined)	-10.9%	12.3%	-7.0%	12.3%	9.0%	/	/	/
CCN(C(=O)CN1C(=O)S/C(=C\C=C\c2ccccc2)C1=O)C1CCS(=O)(=O)C1 (centres undefined)	-21.2%	-2.8%	-0.4%	/	49.7%	/	/	/
O=C(N/N=C/c1cccs1)c1cccc(NC(=O)c2ccc(Cl)cc2)c1	/	-3.2%	5.6%	-8.9%	/	/	/	/
Oc1ccc(CNc2cccnc2)c2cccnc12	22.4µM*	/	/	/	/	6.46µM*	12.9µM*	-18.2%	JMJD2E MALDI inh=26.3*
COc1ccc(C2C(C(=O)c3ccccc3)=C(C)Nc3nc4ccccc4n32)c(OC)c1 (centres undefined)	-15.9%	15.4%	3.0%	22.7%	46.9%	/	/	/
COc1ccccc1C(=O)OCC(=O)NC1CCCC1	-3.0%	3.2%	20.1%	-5.8%[2.33 µM]	2.6%	/	/	/
O=S(=O)(NCc1ccccc1F)c1ccc(O)c2ncccc12	/	/	/	/	/	22.9µM*	18.2µM*	-36.4%
CC(=O)Nc1ccc(S(=O)(=O)NCc2nc(-c3ccccc3)no2)cc1	0.0%	9.0%	2.2%	16.2%[59 µM]	19.9%	/	/	/
Oc1ccc(CNc2cccc(C(F)(F)F)c2)c2cccnc12	/	/	22.4µM*	1.41µM*	/	7.94µM*	7.94µM*	-36.4%
CN1CCN(C(=O)c2cccc(-c3cc(O)c4ncccc4c3)c2)CC1	50.1µM*	/	12.6µM*	-3.1%[12.7 µM]	50.8%	15.8µM*	15.8µM*	-18.2%
Oc1ccc(Oc2ccccc2F)c2cccnc12	50.1µM*	/	/	/	/	8.91µM*	12.9µM*	-9.1%	JMJD2E MALDI inh=16.8*
SMILES	JMJD2A Tudor inh	Sfp inh	BAZ2B inh	G9a block	HP1b chromo inh	JMJD2E inh-1	JMJD2E inh-2	FDH counter	others
Oc1cccc2cc(Nc3ccccc3)cnc12	/	/	/	/	/	10.2µM*	10.2µM*	-18.2%
O=C(NCc1ccccc1)c1nc(S(=O)(=O)Cc2ccccc2)ncc1Cl	-28.0%	?	-14.7%	-3.1%[0.501 µM]	11.8%	/	/	/
NC(=O)c1ccc(O)c2ncccc12	12.6µM*	/	/	/	/	4.57µM*	4.57µM*	-9.1%	JMJD2E MALDI inh=89.6*
CC(C)(C)N1CCC1C(N)=O (centres undefined)	/	0.8%	-2.5%	/	/	/	/	/
Oc1cccc2cc(N3CCCC3)cnc12	/	/	/	/	/	18.2µM*	18.2µM*	-9.1%
CCCCCCCCCCC/C=C\C/C=C\CCCC(=O)O	/	7.0%	/	9.4%[59 µM]	/	/	/	/
O=C(Nc1ccccc1F)c1ccc(O)c2ncccc12	/	/	20µM*	2.3%[12.7 µM]	/	28.9µM*	35.5µM*	/	JMJD2E MALDI inh=40.7*
Oc1cc(NCCN2CCOCC2)cc2cccnc12	22.4µM*	/	2.82µM*	?	22.5%	?	18.2µM*	-27.3%	JMJD2E MALDI inh=25.6*

Screening results: PubChem, National Center for Advancing Translational Sciences (NCATS)
